Here are results for 36 molecules from PubChem BioAssay (NCATS).

Records with an inconclusive call do not appear. Active and inactive are the calls of the source. Calls come from the whole dose curve; as a rule, active = well fitted inhibition curve with a large enough effect; inconclusive = small, poorly fitted or top-dose-only effect; inactive = flat fitted curve, though single readings scatter.
Potency is the fitted concentration of half-maximal effect.

The first test concerns 7G8. The test is described as follows: qHTS profiling for inhibitors of Plasmodium falciparum proliferation (AID 504749).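 For activity, negative = inhibition: 0% = DMSO vehicle and full inhibition = artemisinin control.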 Note: nearly all actives have a fitted effect of over 60% in size. The note with it: P. falciparum in erythrocytes, SYBR Green DNA, 72 h; series mostly up to 28.7 µM; activity, negative = inhibition: at the top concentration. Summed up:
(§1)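 Each compound contacts P. falciparum-infected red blood cells for 72 h at 37 C; lysis buffer (Tris, EDTA, saponin, Triton X, SYBR Green I) is added and fluorescence measured next morning; values normalized to controls.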
Consider `[O-][n+]1cccc(CO)c1`, for which the “activity, negative = inhibition” value is -11.8% (inactive).
In the case of `Cc1cccc(C)c1NC(=O)CN(CC(=O)O)CC(=O)O`, the “activity, negative = inhibition” value is -13% (inactive).
Still for that read-out and setting: the value for `O=C(O)[C@@H]1CSCN1` was -4.68% (inactive); that for `COc1cc2[nH]c(=O)[nH]c(=O)c2cc1OC` was -10.2% [at 12.8 µM] (inactive).
On to `N[C@@H](CSCCCO)C(=O)O`, for which the “activity, negative = inhibition” value is 13.4% (inactive).
On the same count and under the same terms, the result for `O=c1[nH]c(=O)c2[nH]c(=O)[nH]c2[nH]1` reads -6.6% (inactive); that for `CCCCCCCCCCCCCCCCCCOCC(O)CO` (stereo not drawn), -3.6% (inactive).
Same read-out and setting: the value for `O=C(O)c1ccccc1-c1ccc(C(F)(F)F)cc1` was -4.89% (inactive).
Consider `C[C@](N)(Cc1ccc(O)cc1)C(=O)O`, for which the “activity, negative = inhibition” value is 13% (inactive).
Same read-out and setting: the result for `O=C1OC(OC(=O)c2cccnc2Nc2cccc(C(F)(F)F)c2)c2ccccc21` (stereo not drawn) reads -7.32% (inactive).
Same read-out and setting: the result for `Nc1ccc(S(=O)(=O)Nc2ccccc2)cc1` reads -29.4% (inactive).
Take `NC(=O)NNc1ccccc1`: the Potency result was “inactive”.
Consider `CC1(C)[C@@H]2CC[C@@]1(C)C(=O)C2`, for which the “activity, negative = inhibition” value was 9.52% (inactive).
`CCC(=O)Nc1ccc(O)cc1`: the “activity, negative = inhibition” value was 0.277% (inactive).
In the case of `CC1(C)CO[C@@H](CC(=O)O)CN1`, the “activity, negative = inhibition” value was 0.189% (inactive).
The same measure, in the same setting: the value for `CCCCc1ncc(/C=C(\Cc2cccs2)C(=O)O)n1Cc1ccc(C(=O)O)cc1` was -29.9% (inactive); that for `NCCNCCNCCNCCN` was -2.06% (inactive); that for `CCN(CC)CCSC(=O)C(c1ccccc1)c1ccccc1` was -19.3% (inactive).
Regarding `C=Cc1c(C)c2cc3[nH]c(cc4nc(cc5nc(cc1[nH]2)C(C)=C5CCC(=O)O)C(CCC(=O)O)=C4C)c(C)c3C=C`, the “activity, negative = inhibition” value was -14.8% (inactive).
The same measure, in the same setting: the result for `NCC(=O)CCC(=O)O` reads -6.34% (inactive).
As to `COc1cc(C(=O)N2CCOCC2)cc(OC)c1OC`, the Potency entry is “inactive”.
Turning to `Cc1cccc(Nc2cc(Cl)nc(SCC(=O)O)n2)c1C`, the “activity, negative = inhibition” value was -10.6% (inactive).
Consider `O=C(O)COc1nn(Cc2ccccc2)c2ccccc12`, for which the “activity, negative = inhibition” value is -1.94% (inactive).
Still for that read-out and setting: the value for `CC(=O)NC(Cc1ccccc1)C(=O)O` (stereo not drawn) was 7.38% (inactive).
As to `Cc1cc(CC(=O)O)n(C)c1C(=O)c1ccc(Cl)cc1`, the Potency result is “inactive”.
`CCCOC(=O)c1ccccc1`: the “activity, negative = inhibition” value is 9.63% (inactive).
As for `CCCCC(CC)COC(=O)c1ccccc1O` (stereo not drawn), the “activity, negative = inhibition” value is -11.6% (inactive).
Regarding `Oc1cccc(O)c1`, the “activity, negative = inhibition” value is 10.2% (inactive).
Still for that read-out and setting: the result for `CC(=O)CCC(=O)O` reads -8.01% (inactive).
Still for that read-out and setting: the result for `COc1cc(C)c(Cc2cnc(N)nc2N)cc1OC` reads -7.32% (inactive); that for `CCN(CC)CCNC(=O)c1cc(Cl)c(N)cc1OC`, -9.32% (inactive).
As to `CCCn1cnc2c1c(=O)n(CCCCC(C)=O)c(=O)n2C`, the Potency was 11.2 µM (active).
Turning to `O=C1c2c(O)cccc2Cc2cccc(O)c21`, the “activity, negative = inhibition” value was -15.5% (inactive).
As to `Cc1ncc(COP(=O)(O)O)c(C=O)c1O`, the “activity, negative = inhibition” value is -10.5% (inactive).
As for `O=c1cc(CO)occ1O`, the “activity, negative = inhibition” value was 6.44% (inactive).
Same read-out and setting: the result for `COc1ccc2c(c1)C(=O)N(CCc1ccc(S(=O)(=O)NC(=O)NC3CCCCC3)cc1)C(=O)C2(C)C` reads -7.61% [at 12.8 µM] (inactive).

The subject of a further test is AA1029. Described as above. The conditions noted are these: P. falciparum in erythrocytes, SYBR Green DNA, 72 h; series mostly up to 28.7 µM; activity, negative = inhibition: at the top concentration. Put shortly: as §1
Consider `[O-][n+]1cccc(CO)c1`, for which the “activity, negative = inhibition” value was 0.867% (inactive).
As to `Cc1cccc(C)c1NC(=O)CN(CC(=O)O)CC(=O)O`, the “activity, negative = inhibition” value was -2.43% (inactive).
Turning to `O=C(O)[C@@H]1CSCN1`, the “activity, negative = inhibition” value was -5.59% (inactive).
Regarding `COc1cc2[nH]c(=O)[nH]c(=O)c2cc1OC`, the “activity, negative = inhibition” value is 1.97% [at 12.8 µM] (inactive).
With `N[C@@H](CSCCCO)C(=O)O`, the “activity, negative = inhibition” value was 5.08% (inactive).
Same read-out and setting: the result for `O=c1[nH]c(=O)c2[nH]c(=O)[nH]c2[nH]1` reads 3.22% (inactive); that for `CCCCCCCCCCCCCCCCCCOCC(O)CO` (stereo not drawn), 8.08% (inactive); that for `O=C(O)c1ccccc1-c1ccc(C(F)(F)F)cc1`, 1.41% (inactive).
Same read-out and setting: the result for `C[C@](N)(Cc1ccc(O)cc1)C(=O)O` reads 3.34% (inactive); that for `O=C1OC(OC(=O)c2cccnc2Nc2cccc(C(F)(F)F)c2)c2ccccc21` (stereo not drawn), 6.26% (inactive).
The same measure, in the same setting: the result for `Nc1ccc(S(=O)(=O)Nc2ccccc2)cc1` reads 9.96% (inactive).
Regarding `NC(=O)NNc1ccccc1`, the Potency entry was “inactive”.
Regarding `CC1(C)[C@@H]2CC[C@@]1(C)C(=O)C2`, the “activity, negative = inhibition” value was 4.81% (inactive).
Consider `CCC(=O)Nc1ccc(O)cc1`, for which the “activity, negative = inhibition” value was 7.83% (inactive).
The same measure, in the same setting: the value for `CC1(C)CO[C@@H](CC(=O)O)CN1` was 4.72% (inactive); that for `CCCCc1ncc(/C=C(\Cc2cccs2)C(=O)O)n1Cc1ccc(C(=O)O)cc1` was 5.87% (inactive); that for `NCCNCCNCCNCCN` was 5.01% (inactive).
Regarding `CCN(CC)CCSC(=O)C(c1ccccc1)c1ccccc1`, the “activity, negative = inhibition” value was -2.05% (inactive).
The same measure, in the same setting: the value for `C=Cc1c(C)c2cc3[nH]c(cc4nc(cc5nc(cc1[nH]2)C(C)=C5CCC(=O)O)C(CCC(=O)O)=C4C)c(C)c3C=C` was 1.75% (inactive); that for `NCC(=O)CCC(=O)O` was 8.23% (inactive).
With `COc1cc(C(=O)N2CCOCC2)cc(OC)c1OC`, the Potency result is “inactive”.
Regarding `Cc1cccc(Nc2cc(Cl)nc(SCC(=O)O)n2)c1C`, the “activity, negative = inhibition” value was 6.28% (inactive).
`O=C(O)COc1nn(Cc2ccccc2)c2ccccc12`: the “activity, negative = inhibition” value is -4.51% (inactive).
The same measure, in the same setting: the result for `CC(=O)NC(Cc1ccccc1)C(=O)O` (stereo not drawn) reads 4.41% (inactive).
For the molecule `Cc1cc(CC(=O)O)n(C)c1C(=O)c1ccc(Cl)cc1`, the Potency entry was “inactive”.
As for `CCCOC(=O)c1ccccc1`, the “activity, negative = inhibition” value is 11.8% (inactive).
Regarding `CCCCC(CC)COC(=O)c1ccccc1O` (stereo not drawn), the “activity, negative = inhibition” value was 12% (inactive).
Still for that read-out and setting: the result for `Oc1cccc(O)c1` reads 6.17% (inactive); that for `CC(=O)CCC(=O)O`, 7.17% (inactive).
As to `COc1cc(C)c(Cc2cnc(N)nc2N)cc1OC`, the “activity, negative = inhibition” value was -11.9% (inactive).
On the same count and under the same terms, the value for `CCN(CC)CCNC(=O)c1cc(Cl)c(N)cc1OC` was -7.61% (inactive); that for `CCCn1cnc2c1c(=O)n(CCCCC(C)=O)c(=O)n2C` was 2.49% (inactive).
Take `O=C1c2c(O)cccc2Cc2cccc(O)c21`: the “activity, negative = inhibition” value is 0.782% (inactive).
Still for that read-out and setting: the value for `Cc1ncc(COP(=O)(O)O)c(C=O)c1O` was -2.22% (inactive).
For the molecule `O=c1cc(CO)occ1O`, the “activity, negative = inhibition” value was 4.66% (inactive).
Same read-out and setting: the value for `COc1ccc2c(c1)C(=O)N(CCc1ccc(S(=O)(=O)NC(=O)NC3CCCCC3)cc1)C(=O)C2(C)C` was 7.83% [at 12.8 µM] (inactive).

The test system of the next test is AS120. The description is as above. The note with it: P. falciparum in erythrocytes, SYBR Green DNA, 72 h; series mostly up to 28.7 µM; activity, negative = inhibition: at the top concentration. Put shortly:
as §1
For `[O-][n+]1cccc(CO)c1`, the “activity, negative = inhibition” value is 5.57% (inactive).
Same read-out and setting: the value for `Cc1cccc(C)c1NC(=O)CN(CC(=O)O)CC(=O)O` was 3.35% (inactive).
Same read-out and setting: the value for `O=C(O)[C@@H]1CSCN1` was 7.76% (inactive); that for `COc1cc2[nH]c(=O)[nH]c(=O)c2cc1OC` was 13% [at 12.8 µM] (inactive).
On the same count and under the same terms, the result for `N[C@@H](CSCCCO)C(=O)O` reads 0.319% (inactive); that for `O=c1[nH]c(=O)c2[nH]c(=O)[nH]c2[nH]1`, 6.63% (inactive).
For the molecule `CCCCCCCCCCCCCCCCCCOCC(O)CO` (stereo not drawn), the “activity, negative = inhibition” value was 7.9% (inactive).
As to `O=C(O)c1ccccc1-c1ccc(C(F)(F)F)cc1`, the “activity, negative = inhibition” value was 13.6% (inactive).
With `C[C@](N)(Cc1ccc(O)cc1)C(=O)O`, the “activity, negative = inhibition” value was 8.83% (inactive).
The same measure, in the same setting: the value for `O=C1OC(OC(=O)c2cccnc2Nc2cccc(C(F)(F)F)c2)c2ccccc21` (stereo not drawn) was 7.7% (inactive); that for `Nc1ccc(S(=O)(=O)Nc2ccccc2)cc1` was -0.331% (inactive).
Turning to `NC(=O)NNc1ccccc1`, the Potency entry is “inactive”.
Take `CC1(C)[C@@H]2CC[C@@]1(C)C(=O)C2`: the “activity, negative = inhibition” value is 4.54% (inactive).
With `CCC(=O)Nc1ccc(O)cc1`, the “activity, negative = inhibition” value was 11.3% (inactive).
Still for that read-out and setting: the result for `CC1(C)CO[C@@H](CC(=O)O)CN1` reads 4.4% (inactive); that for `CCCCc1ncc(/C=C(\Cc2cccs2)C(=O)O)n1Cc1ccc(C(=O)O)cc1`, 5.64% (inactive); that for `NCCNCCNCCNCCN`, 9.72% (inactive).
As for `CCN(CC)CCSC(=O)C(c1ccccc1)c1ccccc1`, the Potency result is “inactive”.
Regarding `C=Cc1c(C)c2cc3[nH]c(cc4nc(cc5nc(cc1[nH]2)C(C)=C5CCC(=O)O)C(CCC(=O)O)=C4C)c(C)c3C=C`, the “activity, negative = inhibition” value was 2.16% (inactive).
Turning to `NCC(=O)CCC(=O)O`, the “activity, negative = inhibition” value was 4.92% (inactive).
With `COc1cc(C(=O)N2CCOCC2)cc(OC)c1OC`, the Potency result is “inactive”.
For `Cc1cccc(Nc2cc(Cl)nc(SCC(=O)O)n2)c1C`, the “activity, negative = inhibition” value was 14.8% (inactive).
As for `O=C(O)COc1nn(Cc2ccccc2)c2ccccc12`, the “activity, negative = inhibition” value was 4.92% (inactive).
Same read-out and setting: the value for `CC(=O)NC(Cc1ccccc1)C(=O)O` (stereo not drawn) was -5.74% (inactive).
With `Cc1cc(CC(=O)O)n(C)c1C(=O)c1ccc(Cl)cc1`, the Potency result is “inactive”.
On to `CCCOC(=O)c1ccccc1`, for which the “activity, negative = inhibition” value is 3.41% (inactive).
Same read-out and setting: the value for `CCCCC(CC)COC(=O)c1ccccc1O` (stereo not drawn) was 10.9% (inactive); that for `Oc1cccc(O)c1` was 6.36% (inactive); that for `CC(=O)CCC(=O)O` was 4.84% (inactive).
On the same count and under the same terms, the result for `COc1cc(C)c(Cc2cnc(N)nc2N)cc1OC` reads -13.8% (inactive); that for `CCN(CC)CCNC(=O)c1cc(Cl)c(N)cc1OC`, 12.6% (inactive).
Same read-out and setting: the value for `CCCn1cnc2c1c(=O)n(CCCCC(C)=O)c(=O)n2C` was -4.64% (inactive); that for `O=C1c2c(O)cccc2Cc2cccc(O)c21` was 0.739% (inactive); that for `Cc1ncc(COP(=O)(O)O)c(C=O)c1O` was 7.34% (inactive).
`O=c1cc(CO)occ1O`: the “activity, negative = inhibition” value is 4.69% (inactive).
As for `COc1ccc2c(c1)C(=O)N(CCc1ccc(S(=O)(=O)NC(=O)NC3CCCCC3)cc1)C(=O)C2(C)C`, the “activity, negative = inhibition” value is -0.34% [at 12.8 µM] (inactive).
